# Several values for one entry are separate records, joined by “and”; a condition that tells them apart may be missing. Equal values may be shown once. About 83,000 compounds went through this panel and 20% of them were active in at least one assay; those are over-represented in the sample as a whole.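 Single-dose data. Exposure time 48 hours. Values below 10 considered active.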 A number with no mark means an inactive call. Activity calls are given as the source filed them.
# Experiments:
# Assay in all cases: NCI-60 one-dose screen, 48 h (100 = growth as untreated, 0 = no growth, -100 = all killed)
# Details in all cases: 10 µM unless noted
# [1] = system: HCT-15 colon
# [2] = system: HT29 colon
# [3] = system: SNB-75 CNS
# [4] = system: SNB-19 CNS
# [5] = system: U251 CNS
# [6] = system: PC-3 prostate
# [7] = system: SK-MEL-5 melanoma
# [8] = system: UACC-62 melanoma
# [9] = system: LOX IMVI melanoma
# [10] = system: SK-MEL-28 melanoma
# [11] = system: SK-MEL-2 melanoma
# [12] = system: EKVX NSCLC
# [13] = system: SN12C renal
# [14] = system: UO-31 renal
# [15] = system: TK-10 renal
# [16] = system: ACHN renal
# [17] = system: CAKI-1 renal
# [18] = system: A498 renal
# [19] = system: HL-60(TB) leukemia
# [20] = system: CCRF-CEM leukemia
SMILES,growth [1],growth [2],growth [3],growth [4],growth [5],growth [6],growth [7],growth [8],growth [9],growth [10],growth [11],growth [12],growth [13],growth [14],growth [15],growth [16],growth [17],growth [18],growth [19],growth [20]
C[C@]12CCc3sc(Nc4ccc(F)cc4)nc3C1=CC[C@@H]1[C@@H]2CC[C@]2(C)C(=O)CC[C@@H]12,32.2%,35.5%,66.7%,67.4%,47.2%,64.3%,71.3%,69.6%,56.6%,46.5%,76.8%,78.3%,73.8%,59.8%,94.4%,77.9%,68%,75.7%,49.8%,14%
CC1=C([Te]c2ccccc2)C(=O)c2ccccc2C1=O,-43.6% (active),-22.7% (active),-25.6% (active),2.43% (active),-30.1% (active),-30.8% (active),-95% (active),-24.9% (active),-41.7% (active),-64.4% (active),9.62% (active),-38.6% (active),5.18% (active),-33.4% (active),-33% (active),-86.6% (active),-46.5% (active),-66% (active),12.7%,-44.9% (active)
[N-]=[N+]=CC(=O)CCC(=O)C=[N+]=[N-],111%,107%,96.6%,99.6%,100%,86%,116%,96.5%,94.9%,112%,113%,105%,107%,71.3%,114%,95%,97.4%,110%,76.4%,–
Cc1c(C)c(N)c(C)c(C)c1N,34.8%,25.7%,110%,82.1%,78.1%,73.6%,93%,66.3%,51.9%,106%,15%,108%,72.6%,60.6%,90.8%,-8.61% (active),46.6%,102%,103%,91.8%
CC1(C)C2CCC1(CS(=O)(=O)O)C(=O)C2 (centres undefined),91.7% and 104%,98.2% and 108%,95% and 82.9%,101% and 109%,90.8% and 101%,94.6% and 94.5%,105% and 115%,88.3% and 93.2%,77.1% and 100%,109% and 126%,107% and 106%,101% and 94.6%,87.1% and 111%,86% and 110%,96% and 87.3%,95.9% and 105%,97.5% and 84.5%,84.3% and 96.9%,104% and 80.1%,96.1% and 103%
CCC1(NC(=O)c2cc(F)c(F)c(F)c2F)C(=O)NC(=O)N(C(C)C)C1=O (centres undefined),12.4%,76.6%,88.4%,92.7%,90.6%,93%,64.7%,48.6%,42%,53.2%,68.4%,93.1%,81.7%,68.2%,123%,96.6%,93.6%,98.2%,-22.6% (active),87.3%
CCOC(=O)c1ccccc1C(=O)OCC,93.8%,102%,83.3%,105%,99.9%,113%,110%,91.4%,97.9%,114%,89.7%,80.3%,94.6%,84.8%,98.2%,98.4%,77.2%,104%,141%,94.8%
CCC1CCC(=O)O1 (centres undefined),98.1% and 105%,107% and 110%,86% and 96.4%,115% and 113%,97% and 108%,97.8% and 105%,103% and 104%,114%,97.5% and 103%,104% and 115%,94.8% and 114%,111%,108% and 109%,85.5% and 95%,105% and 109%,105% and 109%,104%,96.5% and 98.6%,78% and 109%,116%
CN(C)[C@@H]1C(=O)C(C(N)=O)=C(O)[C@@]2(O)C(=O)C3=C(O)c4c(O)ccc(Cl)c4[C@@](C)(O)[C@H]3C[C@@H]12,89.6% and 105%,85.2% and 109%,87.2% and 84.1%,98.4% and 97.9%,89.9% and 103%,81.6%,98.9% and 100%,72.9% and 89.5%,86% and 95.6%,109% and 112%,81.6% and 24.7%,111% and 98.3%,93.7% and 103%,55.1% and 82.1%,86.9%,70.9% and 94.4%,73.1% and 99.6%,92.2% and 110%,100%,94.1% and 101%
CC1=CC(=Nc2ccc(N(CCCl)CCCl)cc2)C=C(C)C1=O,8.95% (active),11.1%,25.3%,37.9%,17.9%,41.6%,22.8%,6.59% (active),16.9%,26.3%,-8.46% (active),70.6%,20.4%,-13.7% (active),9.98% (active),-1.94% (active),-44.9% (active),69.8%,-7.43% (active),-6.58% (active)
O=Cc1cn(Cc2ccccc2)c2ccccc12,106%,92%,67.8%,93.8%,68.5%,95%,85.5%,32.6%,79.4%,216%,27.1%,120%,98.1%,55.6%,25.1%,91.3%,21.9%,-92.7% (active),105%,104%
N#CCN(CC#N)[N+](=O)[O-],108%,103%,89.8%,99.1%,104%,95.4%,103%,98.2%,109%,106%,105%,104%,94%,101%,100%,110%,95.2%,95%,115%,85.2%
CC1(C)S[C@H]2CC[C@H]3OC(=O)[C@@H]1N23,106%,106%,90.9%,101%,115%,87%,111%,93.4%,103%,108%,94.4%,88.4%,119%,53.9%,91.9%,114%,66.6%,93.1%,60.9%,82.9%

# Source: PubChem BioAssay (NCI)
